Assay outcomes (PubChem)
VHR inh abs – DUSP3 (human) phosphatase inhibition; recombinant VHR phosphatase, pNPP absorbance; inhibition, % at 13.3 µM; 290,000 tested, 0.52% active; in the data active = inhibition above about 50%
Target sequence (P51452 whole entry, looked up): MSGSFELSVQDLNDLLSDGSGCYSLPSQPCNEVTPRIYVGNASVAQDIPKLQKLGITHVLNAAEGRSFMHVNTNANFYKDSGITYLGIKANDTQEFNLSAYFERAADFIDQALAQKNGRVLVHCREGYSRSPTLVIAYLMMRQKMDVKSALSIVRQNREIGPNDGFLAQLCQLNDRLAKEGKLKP
PriA SSB inh – blocks PriA binding to SSB C-terminal tail. 430,000 tested, 0.6% active. inhibition, % at 33 µM. AID 1272365. AlphaScreen SSBct-PriA binding, biotinylated peptide; in the data active = inhibition mostly above about 37%, no sharp cut-off; inactive = mostly below about 20%;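 also: plate controls were negative control peptide for no effect and reference peptide for full effect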
ugtP null kill – compounds lethal to S. aureus RN4220 ugtP deletion mutant | OD600 growth, 16 h | growth inhibition, % (concentration not given with the values) | 330,000 tested, 0.54% active | AID 1259309; in the data active = growth inhibition above about 68%;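 also: plate controls were untreated wells for no effect and antibiotic for full effect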
Mtb hypoxia rep – reduces hypoxia-regulated biosensor signal in M. tuberculosis | M. tuberculosis hypoxia-regulated fluorescent reporter, fluorescence | fluorescence inhibition, % (concentration not given with the values) | 300,000 tested, 0.1% active | AID 1159583; in the data active = fluorescence inhibition mostly above about 23%, no sharp cut-off; inactive = mostly below about 17%
Sa RN4220 lethal – S. aureus RN4220 growth inhibition | OD600, 16 h | inhibition, % (test concentration not listed) | 330,000 tested, 0.33% active; in the data active = inhibition above about 85%;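 also: plate controls were untreated cells for no effect and reference antibiotic for full effect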
PfHsp40 yeast – compounds rescuing yeast from Plasmodium falciparum HSP40 toxicity; growth rescue, % at 12.5 µM; 340,000 tested, 0.68% active; AID 504582; S. cerevisiae expressing PfHsp40, growth rescue, ATP luminescence; in the data active = growth rescue above about 28%, passing the limit was not always enough; inconclusive = no clear call, values can overlap the other calls;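 also: yeast W303a lacking pdr1 and pdr3 grown in galactose medium; growth measured after three days at 30 °C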
* = called active by the depositor; u = inconclusive; x = no result shown; ! = a repeat was not active. In the library only some 1.8% were active in any assay of this set; here they are far more common.

SMILES	VHR inh abs	PriA SSB inh	ugtP null kill	Mtb hypoxia rep	Sa RN4220 lethal	PfHsp40 yeast
CCCn1nc(NC(=O)c2cccs2)c2cc3cc(C)ccc3nc21	12.5	-0.4	x	x	x	47.7*
C#CC[N+](C)(C)CCCCCCCC	-6.7	-3.9	14.6	3.5	6.6	-0.2
CCC(C)n1ncn(-c2ccc(N3CCN(c4ccc(O)cc4)CC3)cc2)c1=O (configuration not stated)	-1.5	10.9	6.0	-0.2	2.9	0.0
CCOc1ccc(-c2cc(C(=O)Nc3nc(C)c(C(=O)OCC(C)C)s3)no2)cc1	x	-6.0	x	x	x	x
O=C(Nc1nc(-c2ccccn2)cs1)c1cc(S(=O)(=O)N2CCOCC2)ccc1F	x	83.0*	0.7	-0.5	8.5	0.5
Cc1ccc(/C=C2\C(=O)Nc3ccccc32)o1	2.6	6.0	100.3*	-4.4	59.6	0.3
COc1ccccc1-c1nc(C#N)c(N2CCc3ccccc3C2)o1	6.7	56.1*	-17.1	4.3	4.3	1.0
NC1=NC[C@@H](Cc2ccc(O)cc2)N1CCC12CC3CC(CC(C3)C1)C2	x	-9.0	x	x	x	47.7*
CCOC(=O)C1C(=O)C=C(C=Cc2ccc(N(C)C)cc2)CC1c1ccccc1 (configuration not stated)	x	x	3.3	4.5	11.5	x
Cc1cc(N2CCOCC2)nc(SCC(=O)NCCCO)n1	x	-14.0	x	x	x	x
O=[N+]([O-])c1cc(S(=O)(=O)N2CCCCC2)ccc1NCc1cccc(Cl)c1	51.3*	19.2	-16.3	4.0	-1.2	0.8
O=C(COc1ccccc1F)NC[C@]1(O)CCOc2ccccc21	x	-4.0	x	x	x	x
O=C(Nc1ccccc1F)N1CCC(CSc2ccccn2)CC1	x	3.0	x	x	x	x
COc1ccc(/C=C2\SC(=S)N(NS(=O)(=O)c3ccc(C)cc3)C2=O)c(OC)c1	-1.2	0.6	x	x	x	-0.5
O=C(NCCn1ncccc1=O)NC1CCCCC1	x	-14.0	x	x	x	x
NS(=O)(=O)c1ccc(-c2ccc(/C=C3\C(=O)Nc4ccccc43)o2)cc1	28.3	x	x	x	x	x
COC(=O)c1ccc(NC(C(=O)OC)C(C)C)c([N+](=O)[O-])c1 (configuration not stated)	10.4	16.6	x	x	x	50.1*
O=[N+]([O-])c1cc(F)c(N2CCc3ccccc3C2)cc1N1CCOCC1	x	75.3*	x	x	x	x
O=C(N/N=C/c1cc(Cl)cc([N+](=O)[O-])c1O)c1ccccc1NS(=O)(=O)c1cccs1	13.6	x	x	x	x	243.9*
Cc1ccc(C(=O)NCCCNC(=O)c2ccco2)cn1	56.5*	-5.2	2.2	8.7	1.5	4.9
C=C(C)C1CC=C(C)/C(=N/NC(=O)c2ccncc2)C1 (configuration not stated)	x	4.0	x	x	x	x
Cc1ccc(C(=O)CC(=O)c2cccc(F)c2)c(O)c1	26.1	7.5	94.2*	6.6	88.2*	395.9*
N#CC1=C(N)Oc2c(ccc3cccnc23)C1c1cccnc1 (configuration not stated)	8.7	88.2*	-0.3	9.5	0.0	-0.8
O=C(Nc1nnc(SCc2ccc(F)cc2)s1)c1csnn1	x	22.0	x	x	x	x
Cc1cc(N2CCC(C(=O)NC3CC3)CC2)nc(-c2ccccc2)n1	12.8	-23.5	7.2	x	3.2	-0.8
SMILES	VHR inh abs	PriA SSB inh	ugtP null kill	Mtb hypoxia rep	Sa RN4220 lethal	PfHsp40 yeast
COCCN=c1scc(-c2cc(OC)c(OC)c(OC)c2)n1/N=C/c1c(C)[nH]c2ccccc12	2.9	x	x	x	x	2.0
CCCC12CN3CCN(CC(C3)C1=NNC(=O)c1ccccc1Cl)C2	x	-9.4	4.7	4.2	12.2	x
Cc1ccnc(Nc2ccc(NCCNC(=O)Nc3ccc(F)c(Cl)c3)nn2)c1	x	96.0*	x	x	x	x
O=C(Nc1ccc(C(=O)Nc2nc(-c3ccccn3)cs2)cc1)NC1CC1	x	92.9*	x	x	x	x
Cc1cc(NC(=O)CSc2ccccn2)cc(NC(=O)CSc2ccccn2)c1	54.4*	1.3	3.8	-3.9	5.1	0.6
COc1ccc([C@@H]2c3cccn3CCN2S(=O)(=O)c2ccc(NC(C)=O)cc2)cc1OC	x	19.0	x	x	x	x
CCSc1nnc(NC(=O)c2nc(-c3ccccc3)n(-c3ccccc3)n2)s1	3.5	-5.1	7.2	x	17.9	125.7*
Cc1ccc2cc(C3C(C#N)=C(N)Oc4c3ccc3cccnc43)c(=O)[nH]c2c1 (configuration not stated)	13.2	78.6*	10.1	1.8	6.2	-0.4
CCN(CC(=O)Nc1cc(Cl)ccc1C)C(=O)CCOc1ccc(C)cc1	x	5.3	-4.8	24.9	3.3	-0.6
Cc1cc(-c2nnc(NC(=O)c3cc(C)on3)o2)n(C)n1	x	-5.0	x	x	x	x
O=C(c1ccccc1F)N1CCN(c2ccccc2F)CC1	53.4*	-13.5	2.2	11.9	5.3	1.2
CC(=O)C1=C(c2ccccc2)N(C(C)=O)n2cnnc2S1	x	-13.0	x	x	x	x
O=C(COC(=O)c1ccc(F)cc1)NCCc1ccc(F)cc1	36.9	2.2	4.8	-3.0	5.2	-0.9
O=C(CSc1nc2c([nH]c3ccccc32)c(=O)n1-c1ccc(F)cc1)Nc1cc(C(F)(F)F)ccc1Cl	x	-13.0	x	x	x	x
CC(C)(C)c1cc(NCc2ccccn2)n2ncc(-c3ccccc3)c2n1	27.7	-18.6	12.0	5.7	-11.0	51.5*
CCN1CCN(CC(=O)N2N=C(c3ccc(OC)cc3)CC2c2ccc(OC)c(OC)c2)C(=O)C1=O (configuration not stated)	x	-22.0	x	x	x	x
Cc1cc(NC(=O)c2c(F)cccc2Cl)n(-c2nc3ccccc3[nH]2)n1	0.5	-8.3	-23.9	3.8	7.4	112.9*
CCOc1ccc(-c2cc(N)n(S(=O)(=O)c3cccc4nsnc34)n2)cc1	4.4	23.9	12.8	-1.9	-8.7	1.5
CC(=O)C1=C(c2cccc([N+](=O)[O-])c2)N(C(C)=O)n2c(C)nnc2S1	16.5	27.0	12.1	-7.2	-0.2	82.4*
COc1ccc(S(=O)(=O)/N=C2/C=CC(=O)C(C)=C2C)cc1	7.3	x	x	x	x	-1.1
S=C(NCc1ccco1)Nc1ccc(Cl)c(Cl)c1	9.9	-1.4	-18.6	8.7	-5.7	36.2*
O=C(Nc1cc(Cl)ccc1Cl)N1CCN(c2cc(C3CC3)ncn2)CC1	x	-10.0	x	x	x	x
Cn1cccc1-c1cc(C(=O)N/N=C/c2cccc(Br)c2)[nH]n1	x	47.0*	x	x	x	x
COc1ccc(-c2sc(Nc3ccccc3)n[n+]2-c2ccc(F)cc2)c(C)c1C	32.1	41.9*	-43.2	1.2	-3.2	2.5
Cn1c(=O)[nH]cc(C(=O)NCc2ccc(F)cc2)c1=O	x	-5.0	x	x	x	x
SMILES	VHR inh abs	PriA SSB inh	ugtP null kill	Mtb hypoxia rep	Sa RN4220 lethal	PfHsp40 yeast
Oc1c(C(Nc2ccccn2)c2cccnc2)cc(Cl)c2cccnc12 (configuration not stated)	7.4	104.7	-10.5	5.6	21.9	317.9*
C[C@@](O)(CNC(=O)NCc1ccccc1)Cc1ccco1	x	-10.0	x	x	x	x
CC(C)(C)CC(=O)NC(=S)Nc1ccccc1C(F)(F)F	31.6	-8.0	93.4*	-4.6	5.2	5.8
CCCCn1c(=O)[nH]c(=O)c2c1nc(-c1ccc(-c3ccc(F)cc3)o1)n2C	-3.9	4.1	5.0	36.8*	6.4	x
CO[C@@H](CNC(=O)CCS(=O)(=O)c1ccccc1)c1ccccc1C	x	-5.0	x	x	x	x
CSC1CC2CCC(C1)N2C(=O)c1ccsc1 (configuration not stated)	x	94.0*	x	x	x	x
